aSyn 5UTR act: Activators via SNCA 5'UTR binding, MLPCN; alpha-synuclein 5'UTR reporter, activators screen; activity score, % (tested at 7.5 µM), hits read low; actives 7.1% (n = 300,000); AID 1814; in the data active means activity score below about -60%
Active calls of the source: *. A selection follows.

SMILES	aSyn 5UTR act
O=C(COn1nnc2ccccc21)NCC1CCCCC1	-78*
O=C(NCCc1ccccc1F)C(=O)Nc1nccs1	-122*
Cc1cccc(-n2c(N)cc(=O)[nH]c2=S)c1	-215*
Cc1cc(C)c(C#N)c(SCc2cn3c(C)cccc3n2)n1	-104*
Cc1cccc2cc(C#N)c(NCc3ccccc3)nc12	-76*
O=C(N/N=C/c1cccc(F)c1)NC1CCCCC1	-76*
CC(=O)Nc1cccc(NC(=O)COc2ccccc2C)c1	-77*
O=C(c1cc(COc2ccc(F)cc2Cl)on1)N1C[C@H]2CC[C@H]1C2	-164*
CCN1CCCC(OC(=O)c2cc(-c3ccc(C)cc3)nc3ccccc23)C1 (stereo not drawn)	-94*
CC(C)c1ccc(N2C=Nc3ccc(C(C)C)cc3C2)cc1	-63*
O=C(NCc1ccc(F)cc1)Nc1cccc(Cl)c1	-149*
Cc1nc(C(C)NC(=O)CCc2nnc(CCCc3ccccc3)o2)c(C)s1 (stereo not drawn)	-174*
CCCC(=O)Nc1nnc(/C=C/c2ccc(OC)cc2)s1	-107*
CCN(CC)Cc1c(O)ccc2c1O/C(=C\C=C\c1ccccc1)C2=O	-438*
COc1ccc(-c2cc(=O)c3cc(O)ccc3o2)cc1	-121*
Cc1ccc2ncc(NC(=O)c3ccc(F)cc3)c(=O)n2c1	-139*
COC(=O)NCC(C)OC(=O)Nc1ccc(Cl)cc1 (stereo not drawn)	-95*
COc1ccc(-n2cc(-c3ccccc3)[nH]c2=S)cc1	-91*
Brc1ccc(-c2csc(/N=C/N3CCCC3)n2)cc1	-94*
CC1CCN(C(=S)Nc2ccc(SC(F)F)cc2)CC1	-143*
O=C(CSCC(=O)Nc1ccccc1)N/N=C/c1c(O)ccc2ccccc12	76
O=C(COc1ccccc1)Nc1ccccc1N1CCN(c2ccccc2)CC1	43
CCOC(=O)c1ccc(N2Cc3ccccc3C2=N)cc1	-78*
CCOC(=O)Cn1cncc1-c1ccc([N+](=O)[O-])cc1	-119*
c1ccc(-c2cnc(CSc3nnc4ccccn34)o2)cc1	-94*
SMILES	aSyn 5UTR act
CCO[C@H]1OC(C(=O)NCc2nc3ccccc3[nH]2)=C[C@@H](C2CC2)[C@@H]1CCCO	80
C=CCNC(=O)Cn1nnc(-c2ccc(-c3ccc(OC)cc3)cc2)n1	-129*
Cn1ccnc1Sc1ccc(/C=N/NC(=O)c2ccccc2O)cc1[N+](=O)[O-]	-62*
CC(=O)N(c1nnc(-c2cccc(C)c2)s1)C1CCCC1	-160*
COc1cc(/C=N/Nc2nc3ccccc3s2)ccc1OC(=O)c1ccccc1F	-387*
Cc1ccc(NC(=O)OCc2cccs2)cc1	-191*
C(=C\c1ccccn1)/c1ccccn1	-115*
Cc1nc(-c2cc(-c3ccc(Cl)cc3)no2)cs1	-137*
O=C(NCCO)c1ccc2c3n(nc2c1)-c1ccccc1CO3	-105*
CC1(c2ccc([N+](=O)[O-])cc2)Nc2ccccc2S1 (stereo not drawn)	-83*
[O-][n+]1ccccc1SC/C=C/c1ccccc1	-65*
Cc1nc(C)c(-c2csc(NCc3ccco3)n2)s1	-99*
O=C(Nc1ccc2c(c1)OCO2)Nc1ccc(Cl)cc1Cl	-112*
O=C(N/N=C/c1c(O)ccc2ccccc12)c1[nH]ncc1Br	106
COc1ccc(CC(=O)c2ccc(O)cc2O)cc1	-85*
CC1CCC2(CC1)Nc1ccccc1C(=O)N2c1ccccc1 (stereo not drawn)	-105*
c1ccc(-c2n[nH]c(-c3ccccn3)n2)nc1	-63*

Source: PubChem BioAssay
